Values without a mark were called inactive. Records with an inconclusive call do not appear. Activity calls are given as the source filed them. Unless noted, calls follow the shape of the dose curve; as a rule, active = well fitted curve in the direction sought with a large enough effect in the repeat runs; inconclusive = weak or mixed curves; inactive = no such curve, though single readings can be large; an effect the other way counts as inactive or inconclusive.

Assay [1] has as its target Progesterone receptor (Homo sapiens) (UniProt P06401). The assay can be described thus: qHTS assay to identify small molecule agonists of the progesterone receptor (PR) signaling pathway (AID 1346784; calls by dose curve; also: nearly all actives have a fitted effect of over 30% in size). In a few lines: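 Fluorescence from LiveBLAzer B/G FRET substrate cleavage (2 hr, RT) reported PR activation in PR-UAS-bla HEK 293T cells treated 16 hr at 37C/5% CO2 with compounds; medium contained 2% charcoal-stripped FBS.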
In general terms: qHTS replaces the single test concentration by a dilution series.

Assay [2] has the same target. Put plainly: qHTS assay to identify small molecule antagonists of the progesterone receptor (PR) signaling pathway (AID 1346795; active = well fitted inhibition curve with a large enough effect in the signal ratio in the repeat runs, not every such curve was filed as active; the % refers to the signal ratio). In a few lines: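 Fluorescence intensity measured 2 hr after adding beta-lactamase FRET substrate to PR-UAS-bla HEK293T cells that had been co-treated 16 hr with compound and 1 nM R5020 (final concentration) in 2% charcoal-stripped FBS.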

Assay [3] in a line: qHTS assay to identify small molecule agonists of the progesterone receptor (PR) signaling pathway - cell viability counter screen (AID 1346799; calls by dose curve; also: nearly all actives have a fitted effect of over 45% in size). In outline: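 In parallel with the beta-lactamase readout, cytotoxicity toward PR-UAS-bla HEK293T cells was measured by CellTiter-Glo luminescence following 16 hr compound incubation in 2% charcoal-stripped FBS medium.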
The nature of assay [4]: qHTS assay to identify small molecule agonists of the TGF-beta/Smad signaling pathway - cell viability counter screen (AID 1346829). Also: top concentration of the series differs between compounds; nearly all actives have a fitted effect of over 45% in size. In outline: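 Same-well cytotoxicity: CellTiter-Glo added after the 2 hr room-temperature beta-lactamase substrate step, luminescence measured 30 min later; cells had 5 hr of compound at 37 C.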
Assay [5] can be described thus: qHTS assay to identify small molecule agonists of the TGF-beta/Smad signaling pathway (AID 1346859; active = well fitted activation curve with a large enough effect in the signal ratio in the repeat runs, not every such curve was filed as active; the % refers to the signal ratio; also: series mostly up to about 77 µM). In a few lines: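 After overnight seeding, SBE-bla HEK 293T cells are dosed with compounds in DMSO and kept 5 hr at 37 C, 5% CO2. LiveBLAzer-type FRET substrate is then applied for 2 hr at room temperature.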
The target of assay [6] is Thyrotropin-releasing hormone receptor (Homo sapiens) (UniProt P34981). The assay can be described thus: qHTS assay to identify small molecule antagonists of the thyrotropin-releasing hormone receptor (TRHR) signaling pathway (AID 1346877; active = well fitted inhibition curve with a large enough effect in the repeat runs, not every such curve was filed as active; also: series mostly up to about 51 µM). In a few lines:
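Kinetic fluorescence (3 min, 1 s resolution) following stimulation with TRH at 1 nM final; HEK293 cells bearing human TRHR; 5 min compound preincubation at RT; concentration-response over 15 points, triplicates.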

Assay [7] can be described thus: Human pregnane X receptor (PXR) small molecule agonists, qHTS cell viability counter screen (AID 1346977). Also: nearly all actives have a fitted effect of over 50% in size. In a few lines:
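Viability counter screen: CellTiter-Fluor signal in PXR-Luc HepG2 cells, 24hr compound exposure, 37C, 5% CO2.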

The nature of assay [8]: Caspase-3/7 induction in HepG2 cells by small molecules, qHTS assay (AID 1346978). Also: nearly all actives have a fitted effect of over 15% in size. In outline:
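Wild-type HepG2 cells, 2,000/well, settled 5 hr at 37 C and 5% CO2, then compound-treated for 17 hr; caspase-3/7 activity read by luminescent Caspase-Glo 3/7 after 30 min at room temperature.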

Assay [9] in a line: Caspase-3/7 induction in CHO-K1 cells by small molecules, qHTS cell viability counter screen (AID 1346979). Also: nearly all actives have a fitted effect of over 35% in size. In outline:
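Viability readout by fluorescence (CellTiter-Fluor) on wild-type CHO-K1 cells exposed for 16hr at 37C and 5% CO2 to compounds delivered in DMSO; reagent incubated 1hr before reading.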

Assay [10] in a line: Caspase-3/7 induction in HepG2 cells by small molecules, qHTS cell viability counter screen (AID 1346981). Also: series mostly up to about 92 µM; nearly all actives have a fitted effect of over 30% in size. In a few lines:
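In this quantitative HTS counter screen, compounds delivered in DMSO were left on unmodified HepG2 cells for 16 hr at 37 C. Viability was then determined fluorometrically with CellTiter-Fluor, in parallel with caspase-3/7 induction in the same wells.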

The target of assay [11] is Nuclear receptor subfamily 1 group I member 2 (Homo sapiens) (UniProt O75469). The assay can be described thus: Human pregnane X receptor (PXR) small molecule agonists, qHTS assay (AID 1346982). Also: nearly all actives have a fitted effect of over 35% in size. In a few lines: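 Reporter HepG2 cells expressing PXR-Luc are cultured in charcoal-stripped FBS (5%), treated with compounds for 24 hr at 37 C, and assayed by ONE-Glo luminescence after 30 min at room temperature.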

Assay [12] has as its target Cytochrome P450 2D6 (Homo sapiens) (UniProt P10635). The assay can be described thus: Cytochrome P450 Family 2 Subfamily D Member 6 (CYP2D6) small molecule antagonists: luciferase reporter qHTS assay (AID 1671196). Also: nearly all actives have a fitted effect of over 50% in size. Also: potency is read from the fitted curve at half-maximal effect. In a few lines:
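Test chemicals meet CYP2D6 plus proluciferin substrate (10 min, RT); NADPH regenerating solution then drives turnover for 1 h. Detection reagent halts the reaction; luminescence measured after 20 min.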

Assay [13] deals with Thyrotropin-releasing hormone receptor (Homo sapiens) (UniProt P34981). The assay can be described thus: qHTS assay to identify small molecule agonists of the thyrotropin-releasing hormone receptor (TRHR) signaling pathway (AID 1346891; calls by dose curve;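 also: HEK293 cells expressing TRHR with calcium dye readout; series mostly up to about 58 µM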). In outline: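 Compounds were tested as agonists at 15 concentrations, in triplicate, on TRHR-Hek293 cells; calcium-sensitive dye fluorescence was recorded for 3 min following addition.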

Assay [14] is described as follows: Caspase-3/7 induction in CHO-K1 cells by small molecules, qHTS assay (AID 1346980). Also: nearly all actives have a fitted effect of over 15% in size. In outline: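 Wild-type CHO-K1 cells exposed to compounds for 17hr at 37 C, 5% CO2. Caspase-3/7 activity then measured by Caspase-Glo 3/7 luminescence after 30min at room temperature.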
Assay [15] is described as follows: qHTS assay to identify small molecule antagonists of the progesterone receptor (PR) signaling pathway - cell viability counter screen (AID 1346798). Also: series mostly up to about 92 µM; nearly all actives have a fitted effect of over 50% in size. In a few lines: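 CellTiter-Glo luminescence; PR-UAS-bla HEK293T, 3,000 cells/well; compound + R5020, 16 hr, 37C/5% CO2; 30 min RT before read.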
Assay [16] is described as follows: qHTS assay to identify small molecule antagonists of the TGF-beta/Smad signaling pathway - cell viability counter screen (AID 1346824). Also: nearly all actives have a fitted effect of over 50% in size. In a few lines: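 SBE-bla HEK 293T cells, incubated overnight, then compound plus 0.25 ng/mL TGF-beta1 (stock added) for 5 hr at 37 C. Viability was read in the same wells by CellTiter-Glo luminescence after 30 min at room temperature.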

In assay [17] the target is Cytochrome P450 2C19 (Homo sapiens) (UniProt P33261). Put plainly: Cytochrome P450 Family 2 Subfamily C Member 19 (CYP2C19) small molecule antagonists: luciferase reporter qHTS assay (AID 1671197). Also: nearly all actives have a fitted effect of over 65% in size. Also: potency is read from the fitted curve at half-maximal effect. In a few lines:
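Quantitative high-throughput screen of the Tox21 library using CYP2C19 with proluciferin substrate. Reaction: NADPH regeneration, 37C, 1 h, after 10 min compound preincubation at room temperature. Readout: luminescence.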
Background: In a reporter assay the amount or activity of a reporter protein is the signal.

Sequence of Nuclear receptor subfamily 1 group I member 2 (Homo sapiens) (O75469 whole entry, looked up): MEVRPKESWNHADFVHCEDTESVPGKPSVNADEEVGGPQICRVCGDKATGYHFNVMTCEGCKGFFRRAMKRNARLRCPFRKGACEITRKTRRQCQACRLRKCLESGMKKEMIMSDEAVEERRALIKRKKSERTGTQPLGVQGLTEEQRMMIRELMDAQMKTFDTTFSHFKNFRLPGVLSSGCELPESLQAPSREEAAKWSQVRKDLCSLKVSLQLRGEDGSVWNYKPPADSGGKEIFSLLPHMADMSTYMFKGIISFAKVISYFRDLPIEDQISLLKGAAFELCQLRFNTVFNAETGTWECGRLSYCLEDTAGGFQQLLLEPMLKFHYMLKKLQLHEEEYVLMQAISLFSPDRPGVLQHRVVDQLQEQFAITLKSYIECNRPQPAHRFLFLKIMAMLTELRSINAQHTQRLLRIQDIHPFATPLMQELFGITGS
Sequence of Thyrotropin-releasing hormone receptor (Homo sapiens) (P34981 whole entry, looked up): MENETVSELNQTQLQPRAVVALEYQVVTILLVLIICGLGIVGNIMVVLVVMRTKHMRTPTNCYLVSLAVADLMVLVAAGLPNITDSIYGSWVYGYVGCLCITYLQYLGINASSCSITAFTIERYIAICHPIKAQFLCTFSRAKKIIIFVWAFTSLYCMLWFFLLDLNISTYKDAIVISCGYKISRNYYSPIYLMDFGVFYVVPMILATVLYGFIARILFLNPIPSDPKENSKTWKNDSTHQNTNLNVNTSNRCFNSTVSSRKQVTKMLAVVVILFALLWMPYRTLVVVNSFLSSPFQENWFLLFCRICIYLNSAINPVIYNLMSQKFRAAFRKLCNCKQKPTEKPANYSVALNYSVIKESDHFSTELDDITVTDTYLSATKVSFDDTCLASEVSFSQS
Sequence of Cytochrome P450 2C19 (Homo sapiens) (P33261 whole entry, looked up): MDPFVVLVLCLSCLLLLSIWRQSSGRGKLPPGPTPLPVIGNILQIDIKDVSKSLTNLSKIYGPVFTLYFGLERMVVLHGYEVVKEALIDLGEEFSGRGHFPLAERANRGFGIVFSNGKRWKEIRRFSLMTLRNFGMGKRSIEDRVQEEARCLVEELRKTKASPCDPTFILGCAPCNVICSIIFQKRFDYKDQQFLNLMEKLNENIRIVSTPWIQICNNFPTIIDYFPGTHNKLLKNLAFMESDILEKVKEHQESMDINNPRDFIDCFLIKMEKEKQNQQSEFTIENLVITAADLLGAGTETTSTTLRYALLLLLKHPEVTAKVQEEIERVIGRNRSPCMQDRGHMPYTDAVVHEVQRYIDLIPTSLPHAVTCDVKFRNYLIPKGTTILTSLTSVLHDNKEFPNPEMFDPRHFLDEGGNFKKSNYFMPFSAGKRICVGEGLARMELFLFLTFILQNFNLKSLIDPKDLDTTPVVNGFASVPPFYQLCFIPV
Sequence of Cytochrome P450 2D6 (Homo sapiens) (P10635 whole entry, looked up): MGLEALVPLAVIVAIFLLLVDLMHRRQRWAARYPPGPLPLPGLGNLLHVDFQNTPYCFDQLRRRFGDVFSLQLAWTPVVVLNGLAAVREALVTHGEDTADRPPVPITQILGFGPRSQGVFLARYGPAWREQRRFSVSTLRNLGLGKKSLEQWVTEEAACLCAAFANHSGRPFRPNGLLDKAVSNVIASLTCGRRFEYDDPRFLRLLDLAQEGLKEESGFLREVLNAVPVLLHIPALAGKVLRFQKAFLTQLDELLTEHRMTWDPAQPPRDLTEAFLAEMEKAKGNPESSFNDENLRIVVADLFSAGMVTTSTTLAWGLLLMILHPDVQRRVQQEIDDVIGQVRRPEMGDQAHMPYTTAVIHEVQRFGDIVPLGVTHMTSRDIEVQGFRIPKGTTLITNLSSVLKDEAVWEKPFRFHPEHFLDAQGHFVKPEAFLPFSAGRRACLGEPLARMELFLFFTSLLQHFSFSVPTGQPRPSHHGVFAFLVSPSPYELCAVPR
Sequence of Progesterone receptor (Homo sapiens) (P06401 whole entry, looked up): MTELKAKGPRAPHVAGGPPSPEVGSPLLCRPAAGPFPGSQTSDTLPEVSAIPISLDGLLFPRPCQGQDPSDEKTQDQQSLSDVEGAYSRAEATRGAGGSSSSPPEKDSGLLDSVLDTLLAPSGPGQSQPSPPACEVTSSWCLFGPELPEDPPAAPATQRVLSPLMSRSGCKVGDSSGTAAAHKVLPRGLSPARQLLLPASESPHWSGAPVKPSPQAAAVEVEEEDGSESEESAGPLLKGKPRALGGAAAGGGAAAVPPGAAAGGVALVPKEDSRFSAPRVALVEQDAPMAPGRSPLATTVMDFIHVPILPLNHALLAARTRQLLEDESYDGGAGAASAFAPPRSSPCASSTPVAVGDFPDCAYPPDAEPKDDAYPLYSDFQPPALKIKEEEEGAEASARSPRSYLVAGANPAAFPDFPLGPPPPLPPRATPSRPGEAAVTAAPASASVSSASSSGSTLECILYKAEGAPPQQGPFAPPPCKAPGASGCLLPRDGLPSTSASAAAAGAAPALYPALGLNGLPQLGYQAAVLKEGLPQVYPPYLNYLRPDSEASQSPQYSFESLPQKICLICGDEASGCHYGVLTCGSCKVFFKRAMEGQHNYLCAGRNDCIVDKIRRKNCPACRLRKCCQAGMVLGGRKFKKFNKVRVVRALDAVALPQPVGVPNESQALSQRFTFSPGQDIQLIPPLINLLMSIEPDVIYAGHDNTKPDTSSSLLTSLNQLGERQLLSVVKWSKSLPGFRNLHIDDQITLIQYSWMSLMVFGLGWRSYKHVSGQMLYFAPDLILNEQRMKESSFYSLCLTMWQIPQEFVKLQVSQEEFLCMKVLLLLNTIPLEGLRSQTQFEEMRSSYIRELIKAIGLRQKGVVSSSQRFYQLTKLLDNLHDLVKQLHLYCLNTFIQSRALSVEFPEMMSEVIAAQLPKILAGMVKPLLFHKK

For `CO[Si](CCC1CCC2OC2C1)(OC)OC` (configuration not stated), the call in [1] was inactive. Further, the Potency entry in [2], in assay [3], in assay [4], in assay [5], in assay [6] and in [7] was “inactive” throughout. Further, the Potency entry in [8], in assay [9], in assay [10], in assay [11] and in assay [12] was “inactive” throughout.
With `COc1ccc(C#N)cc1`, the result in [1] was inactive. Moreover, the Potency entry in assay [2], in [3], in assay [4], in [5], in assay [6] and in assay [13] was “inactive” in each case. Further, the Potency result in assay [7], in assay [8], in assay [9], in [14], in assay [10] and in assay [11] was “inactive” in each case. Moreover, in assay [12], the Potency entry was “inactive”.
For the compound `CCOB(OCC)OCC`, the result in [1] was inactive. For the same compound, the Potency entry in assay [2], in assay [15], in [16], in assay [4], in assay [5] and in assay [7] was “inactive” in each case. Besides, the Potency entry in assay [8], in [9], in [14], in assay [10], in [11] and in assay [12] was “inactive” in each case. For the same compound, the Potency entry in assay [17] is “inactive”.
On to `O=C(O)CC(=O)O`, for which, in assay [1], the call was inactive. For the same compound, the Potency result in assay [2], in assay [3], in assay [16], in [4], in [5] and in [13] was “inactive” each time. In addition, the Potency entry in assay [7], in assay [8], in assay [9], in assay [14], in [10] and in assay [11] was “inactive” each time. The Potency in assay [12] was 71.2 µM (active).
`Cn1cnc2ncnc(N)c21`: the call in [1] was inactive. The Potency entry in [2], in assay [15], in assay [16], in assay [4], in [5] and in [6] was “inactive” throughout. Also, the Potency entry in assay [13], in [7], in [8], in assay [9], in assay [14] and in [10] was “inactive” throughout. Moreover, the Potency entry in assay [11] is “inactive”.
Consider `CC(C)=CCCC(C)O` (configuration not stated), for which the result in assay [1] was inactive. The Potency result in assay [2], in [15], in assay [16], in [4], in assay [5] and in [7] was “inactive” in each case. For the same compound, the Potency entry in assay [8], in assay [9], in [14], in assay [10], in [11] and in assay [12] was “inactive” each time. The Potency result in assay [17] is “inactive”.
As for `O=Cc1ccc(F)cc1`, the call in [1] was inactive. Also, the Potency entry in assay [2], in [15], in assay [3], in [5], in assay [6] and in assay [13] was “inactive” throughout. The Potency result in assay [7], in [8], in assay [9], in [10] and in assay [17] was “inactive” each time. The Potency in assay [12] is 35.6 µM (active).
With `C=C(C)C(=O)OCCC[Si](Cl)(Cl)Cl`, the compound was called inactive in assay [1]. Moreover, the Potency result in assay [2], in assay [15], in [4], in [5], in [7] and in assay [8] was “inactive” in each case. In addition, the Potency entry in [9], in assay [14], in assay [10] and in [11] was “inactive” each time. Further, the Potency in assay [17] is 80.4 µM (active).

Values taken from PubChem BioAssay (Tox21).
